Bioassay records from PubChem.
Rows were chosen to be rich in hits. Some 2.9% of all compounds tested hit in one or more screens of this group.
B2AR arrestin – agonists driving beta-arrestin recruitment to human beta2-adrenergic receptor; P07550; beta-arrestin recruitment to beta2AR, cell-based reporter; Potency, µM (series often up to 46.1 µM), for inactives: top-dose activation, actives largely listed as activators; hit rate 0.02% among 330,000; active = well fitted activation curve with a large enough effect; inconclusive = small, poorly fitted or top-dose-only effect;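 note: potency is the fitted concentration of half-maximal effect; 0% = DMSO controls and full agonism = EC100 isoproterenol or metaproterenol; nearly all actives have a fitted effect of over 65% in size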
TSHR antag – human thyrotropin receptor antagonism | AID 504810 | TSHR-expressing cells, TSH-stimulated cAMP HTRF, 2 h; active compounds read low | activity change, negative = inhibition, % at 11.5 µM | P16473 | hit rate 0.2% among 330,000;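 active = activity change below a set negative limit, meaning inhibition stronger than a set level, cut at about -70% in these data; inconclusive = activity change between two set negative limits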; note: % is set by controls: 0 for no effect and ±100 for the full control effect
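Antagonism was scored as loss of TSH-driven cAMP in TSHR cells, stimulated with 4nM TSH (EC80) for 2 hours at 37 deg C and detected by homogeneous HTRF competition immunoassay.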
D3 ag – agonists of human D3 dopamine receptor; P35462; D3R DiscoveRx beta-arrestin cells, luminescence, 90 min; max activation, %; hit rate 0.58% among 410,000; AID 652048; in the data active = max activation above about 30%; note: 0% is about no effect
Target sequence (P35462 whole entry, looked up): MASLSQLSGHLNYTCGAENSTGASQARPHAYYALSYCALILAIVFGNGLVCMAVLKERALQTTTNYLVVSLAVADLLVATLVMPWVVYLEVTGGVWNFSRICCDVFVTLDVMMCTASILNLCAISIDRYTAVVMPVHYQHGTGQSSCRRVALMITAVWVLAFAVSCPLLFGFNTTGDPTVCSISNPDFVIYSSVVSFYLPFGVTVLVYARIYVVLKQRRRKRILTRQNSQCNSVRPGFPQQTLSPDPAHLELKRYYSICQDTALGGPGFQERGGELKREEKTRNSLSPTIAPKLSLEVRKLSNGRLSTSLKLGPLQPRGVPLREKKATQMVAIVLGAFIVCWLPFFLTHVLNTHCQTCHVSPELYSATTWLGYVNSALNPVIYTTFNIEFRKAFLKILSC
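Cells at 1500/well, incubated overnight, then treated with pinned compounds (dopamine as control) for 90 min at 37 degrees C. DiscoveRx reagent added for 30 - 60 minutes at room temperature; luminescence read.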
DRD3 antagonist – antagonists of human D3 dopamine receptor | hit rate 2.5% among 360,000 | P35462 | D3R cells, DiscoveRx beta-arrestin luminescence, antagonist mode; active compounds read low | max response, negative = inhibition, %; in the data active = max response below about -50%; inconclusive = no clear call, values can overlap the other calls; note: % is set by controls: 0 for no effect and ±100 for the full control effect
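Cells plated overnight at 1500 cells/well, then exposed to library compounds with dopamine controls for 90 minutes at 37 degrees C. DiscoveRx reagent added for 30–60 minutes at room temperature; luminescence read, quantitative HTS format.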
* hit, by the source's call; u = inconclusive; x = not tested or not shown; ! = not active in a repeat.

SMILES	B2AR arrestin	TSHR antag	D3 ag	DRD3 antagonist
O=C(CSc1nnc(-c2cccs2)o1)Oc1ccc(Cl)cc1	x	x	1	x
Cc1ccc(S(=O)(=O)NCC(=O)Nc2ccc(C(F)(F)F)cc2)cc1	0%	6	35*	18
O=[N+]([O-])c1ccccc1-c1ccc(CN2CCN(c3ccccc3)CC2)o1	0%	-11	0	-58*
COCCNC(=O)c1ccc(CN2CCc3ccccc3C2)cc1	0%	3	-15	u
CCN1/C(=C\C=C2\C(=O)N(C)C(=S)N2C)Sc2ccccc21	0%	-6	-6	-2
COc1ccc(NC(=O)Cn2nnc(C(=O)NCc3cccs3)c2N)c(OC)c1	0%	-132*	3	0
COc1cc(CNc2ccc(N3CCOCC3)cc2)cc(Br)c1OC	0%	2	0	-13
COc1ccc(C(CCNCc2ccc(N(C)C)cc2)c2ccccc2OC)cc1 (stereo not given)	0%	-2	-30	-55*
COC(=O)c1cc(Br)c(=O)n(Cc2ccco2)c1	-2%	-6	-9	-52*
COc1cccc(N2CCN(CC(=O)C34CC5CC(CC(C5)C3)C4)CC2)c1	0%	-9	-1	-4
COc1cccc(/C=C2\SC(=S)N(CCC(=O)NNC(=O)c3ccccc3OC)C2=O)c1	0%	-2	5	2
CN(C)CCCC1Sc2ccccc2Sc2ccccc21 (stereo not given)	x	x	-40	-69*
O=C(NC(NC(=S)Nc1ccccc1C(=O)O)C(Cl)(Cl)Cl)c1cccc([N+](=O)[O-])c1 (stereo not given)	0%	4	1	-79*
COc1ccc(-c2cc(-c3ccccc3)no2)cc1	0%	-32	35*	20
Cc1ccc2cc3cc(C(=O)NCCCN4CCc5ccccc5C4)oc3nc2c1	0%	-9	-12	-55*
O=C(OCc1ccccc1)c1cccnc1	x	x	-2	x
COc1ccccc1OCc1nc2ccccc2n1Cc1ccccc1	x	x	-3	x
O=C(c1ccc(Cl)cc1)C1CCCN(Cc2cccn2-c2ccccn2)C1 (stereo not given)	0%	6	-17	0
CCC(CO)Oc1cc(NC(=O)c2cccc([N+](=O)[O-])c2)c2ncn(C(C)C)c2c1 (stereo not given)	0%	-10	0	-21
COc1ccc(Nc2nc3ccccc3nc2NS(=O)(=O)c2cccs2)c(OC)c1	-1%	-5	-15	-101*
Cc1ccc(CN2C(=O)C(CC(C)C)Nc3ncnc(N4CCN(c5ccccc5)CC4)c32)cc1 (stereo not given)	0%	-8	-13	-55*!
Cc1ccc2nc(SCC(=O)Nc3cccc([N+](=O)[O-])c3)[nH]c2c1	0%	-12	-18	-52*
O=C(COC(=O)/C=C/c1cc(Br)ccc1F)Nc1ccc2[nH]c(=O)[nH]c2c1	0%	-3	88*	-10
c1ccc2c(c1)nc(NCc1ccc3c(c1)OCO3)n2CCN1CCOCC1	0%	3	-3	-20
Cc1oc(=O)c(NC(=O)c2ccccc2)cc1C(=O)c1ccccc1	5%	-1	-1	u
SMILES	B2AR arrestin	TSHR antag	D3 ag	DRD3 antagonist
Cc1cc(-c2ccc(C)c(S(=O)(=O)N3CCN(c4cccc(C(F)(F)F)c4)CC3)c2)on1	x	x	2	x
C[C@H](CO)N1C[C@H](C)[C@@H](CN(C)S(=O)(=O)c2ccccc2)Oc2ccc(NS(=O)(=O)c3cn(C)cn3)cc2C1=O	-1%	13	-10	-10
O=c1c2ccccc2nc2n1CC/C2=C/N1CCN(c2cccc(C(F)(F)F)c2)CC1	-1%	-13	-38	-91*
CCOC(=O)C[C@@H]1OC[C@H](C)N1S(=O)(=O)c1ccc(C)cc1	x	x	4	5
O=C(Nc1ccccc1)OC(CN1CCCCC1)C(F)(F)F (stereo not given)	-1%	15	4	-14
CC(CC(=O)NCc1ccc(Cl)cc1)CC1=NS(=O)(=O)c2ccccc2N1 (stereo not given)	x	x	-11	x
O=C(NCc1ccco1)c1c2c(nc3ccccc13)CCC2	0%	-2	4	-59*
COCCN=c1scc(-c2ccco2)n1/N=C/c1ccc(O)c(O)c1O	0%	-7	117*	19
Cc1ccccc1[C@H](NC1c2ccccc2C=Cc2ccccc21)P(=O)(c1ccccc1)c1ccccc1	x	x	-5	-56*
